Source: PubChem BioAssay (NCATS)
Records with an inconclusive call do not appear. Where a call stands in place of a potency, no number is given. A number with no mark means an inactive call. Activity calls are given as the source filed them. Calls follow the shape of the dose curve; as a rule, active = well fitted curve in the direction sought with a large enough effect; inconclusive = small, poorly fitted or top-dose-only effect, or another doubt; inactive = no such curve, though single readings can be large; an effect the other way counts as inactive or inconclusive.

Experiments:
[1] = Quantitative highthroughput screen to assess conditional lethalithy of NOMO1 cells grown in RPMI1640 with untreated serum (RPMI+s) (AID 1963876); also: nearly all actives have a fitted effect of over 35% in size
In short: (§1)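 Each medium arm—HPLM with 10% dialyzed FBS, or RPMI1640 with 5 mM glucose and 10% untreated or dialyzed FBS—was screened against an 11-point, 3-fold compound titration for 48 h at 37 °C, with CellTiter-Glo luminescence as endpoint.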

[2] = Quantitative highthroughput screen to assess conditional lethalithy of NOMO1 cells grown in RPMI1640 with dialyzed fetal bovine serum (RPMI+ds) (AID 1963877); also: nearly all actives have a fitted effect of over 30% in size; as to viability: series mostly up to about 46 µM
In short: as §1

[3] = Quantitative highthroughput screen to assess conditional lethalithy of NOMO1 cells grown in Human Plasma-Like Medium with dialyzed fetal bovine serum (HPLM+ds) (AID 1963878); also: nearly all actives have a fitted effect of over 35% in size
In short: as §1

[4] = Quantitative highthroughput screen to assess conditional lethalithy of P12 Ichikawa cells grown in Human Plasma-Like Medium with dialyzed fetal bovine serum (HPLM+ds) (AID 1963879); details: Potency: viability; also: nearly all actives have a fitted effect of over 35% in size; as to viability: series mostly up to about 46 µM
In short: as §1

[5] = Quantitative highthroughput screen to assess conditional lethalithy of P12 Ichikawa cells grown in RPMI1640 with dialyzed fetal bovine serum (RPMI+ds) (AID 1963880); details: Potency: P12-Ichikawa viability; also: nearly all actives have a fitted effect of over 35% in size
In short: as §1

[6] = Quantitative highthroughput screen to assess conditional lethalithy of P12 Ichikawa cells grown in RPMI1640 with untreated serum (RPMI+s) (AID 1963881); details: Potency: viability; also: nearly all actives have a fitted effect of over 35% in size; as to viability: series mostly up to about 46 µM
In short: as §1

[7] = Quantitative highthroughput screen to assess conditional lethalithy of SEM cells grown in Human Plasma-Like Medium with dialyzed fetal bovine serum (HPLM+ds) (AID 1963882); also: nearly all actives have a fitted effect of over 35% in size; as to viability: series mostly up to about 46 µM
In short: as §1

[8] = Quantitative highthroughput screen to assess conditional lethalithy of SEM cells grown in RPMI1640 with unreated serum (RPMI+s) (AID 1963883); also: nearly all actives have a fitted effect of over 35% in size
In short: as §1

[9] = Quantitative highthroughput screen to assess conditional lethalithy of SEM cells grown in RPMI1640 with dialyzed fetal bovine serum (RPMI+ds) (AID 1963884); also: nearly all actives have a fitted effect of over 35% in size; as to viability: series mostly up to about 46 µM
In short: as §1
Potency is read from the fitted curve at half-maximal effect.

SMILES	Potency [1]	Potency [2]	Potency [3]	Potency [4]	Potency [5]	Potency [6]	Potency [7]	Potency [8]	Potency [9]
CC(NCc1ccc2c(c1)nc(NC(=O)c1ccc(-c3cn[nH]c3)s1)n2CC(C)(C)O)C(C)(C)C (centres undefined)	2640 nM (active)	2640 nM (active)	1480 nM (active)	2350 nM (active)	2640 nM (active)	2640 nM (active)	26.4 nM (active)	41.8 nM (active)	18.7 nM (active)
CCC(C=C[C@@H]1OC(=O)C=C[C@H]1C)=C[C@H](C)CC=CC(C)=C[C@@H](C)C(=O)[C@@H](C)[C@H](O)[C@@H](C)CC(C)=CC(=O)O	110 nM (active)	87.7 nM (active)	78.2 nM (active)	110 nM (active)	87.7 nM (active)	87.7 nM (active)	34.9 nM (active)	15.6 nM (active)	22 nM (active)
Cc1cc(Nc2cc(N3CCN(C)CC3)nc(C=Cc3ccccc3)n2)n[nH]1	3030 nM (active)	3400 nM (active)	3030 nM (active)	2150 nM (active)	2700 nM (active)	3030 nM (active)	540 nM (active)	540 nM (active)	429 nM (active)
CC(C)(O)[C@H]1CC[C@@](C)([C@H]2[C@@H](O)C[C@@]3(C)[C@@H]4C[C@H](O[C@@H]5O[C@H](CO)[C@@H](O)[C@H](O)[C@@H]5O)[C@H]5C(C)(C)[C@@H](O[C@@H]6OC[C@@H](O)[C@H](O)[C@@H]6O)CC[C@@]56C[C@@]46CC[C@]23C)O1	inactive	inactive	inactive	inactive	inactive	inactive	inactive	inactive	inactive
C[N+]1(C)[C@@H]2CC(OC(=O)[C@H](CO)c3ccccc3)C[C@H]1[C@H]1O[C@@H]12 (some centres undefined)	inactive	inactive	inactive	inactive	inactive	inactive	inactive	inactive	inactive
Cc1cccc(C#Cc2ccccc2)n1	inactive	inactive	inactive	inactive	inactive	inactive	inactive	inactive	13200 nM (active)
C[C@H](CCC(=O)O)[C@H]1CC[C@H]2[C@@H]3[C@H](O)C[C@@H]4C[C@H](O)CC[C@]4(C)[C@@H]3CC[C@]12C	inactive	inactive	inactive	inactive	inactive	inactive	inactive	inactive	inactive
CC1=C(CO)C(=O)O[C@@H]([C@@H](C)[C@H]2CC[C@H]3[C@@H]4C[C@H]5O[C@]56[C@@H](O)C=CC(=O)[C@]6(C)[C@@H]4CC[C@]23C)C1	372 nM (active)	469 nM (active)	296 nM (active)	296 nM (active)	264 nM (active)	235 nM (active)	235 nM (active)	235 nM (active)	264 nM (active)
CN(C)CC=CC(=O)Nc1cc2c(Nc3ccc(F)c(Cl)c3)ncnc2cc1O[C@H]1CCOC1	1870 nM (active)	1870 nM (active)	1660 nM (active)	1660 nM (active)	2350 nM (active)	1870 nM (active)	1050 nM (active)	743 nM (active)	1180 nM (active)
C=C1CCC2[C@](C)(CO)C(O)CC[C@]2(C)C1CC=C1C(=O)OCC1O (some centres undefined)	inactive	inactive	inactive	inactive	inactive	inactive	inactive	34 nM (active)	inactive
CC(C=CC(=O)NO)=C[C@@H](C)C(=O)c1ccc(N(C)C)cc1	2090 nM (active)	1870 nM (active)	1660 nM (active)	1480 nM (active)	1180 nM (active)	1180 nM (active)	590 nM (active)	662 nM (active)	590 nM (active)
CC(C)c1nc(CN(C)C(=O)N[C@H](C(=O)N[C@@H](Cc2ccccc2)C[C@H](O)[C@H](Cc2ccccc2)NC(=O)OCc2cncs2)C(C)C)cs1	inactive	inactive	inactive	inactive	inactive	inactive	inactive	inactive	inactive
NC[C@@H]1O[C@@H](O[C@H]2[C@@H](O)[C@H](O[C@@H]3[C@@H](O)[C@@H](N)C[C@H](N)[C@H]3O[C@H]3O[C@H](CN)[C@@H](O)[C@@H](O)[C@H]3N)O[C@H]2CO)[C@H](N)[C@@H](O)[C@@H]1O	inactive	inactive	inactive	inactive	inactive	inactive	inactive	inactive	inactive
N#CC(=C(O)c1ccc(Cl)cc1Cl)c1nc2cc(Cl)ccc2c(=O)[nH]1	inactive	inactive	inactive	inactive	inactive	inactive	inactive	inactive	inactive
CN1[C@@H]2CCC[C@@H]1CC(NC(=O)c1nn(C)c3ccccc13)C2 (some centres undefined)	inactive	inactive	inactive	inactive	inactive	inactive	inactive	inactive	inactive
C[C@@H]1[C@H](O)[C@@H](C)C=CC=CC=CC=CC=CC=CC=C[C@H](O[C@@H]2O[C@H](C)[C@H](O)[C@H](N)[C@@H]2O)C[C@@H]2O[C@](O)(C[C@@H](O)C[C@@H](O)[C@H](O)CC[C@@H](O)C[C@@H](O)CC(=O)O[C@H]1C)C[C@H](O)[C@@H]2C(=O)O	inactive	inactive	inactive	inactive	inactive	inactive	inactive	inactive	inactive
